From ChEMBL document CHEMBL3988442, “University of Dundee, Small-Polar-MMV Screening Library” (2021) come the findings set out here.

Holding throughout (set-up): scale not given: direction of the effect not stated beside the values
Experiment [1] deals with Protein translocase subunit SecA (Escherichia coli (strain K12)) (UniProt P10408). In words: Assay to Identify E. coli SecA ATPase Inhibitors. The class given is functional. The settings on record: 30 µM.
Experiment [2] has as its target T1, Ubiquitin-activating enzyme e1, putative (Leishmania donovani (strain BPK282A1)) (UniProt E9BSI1).
T1 sequence (whole entry): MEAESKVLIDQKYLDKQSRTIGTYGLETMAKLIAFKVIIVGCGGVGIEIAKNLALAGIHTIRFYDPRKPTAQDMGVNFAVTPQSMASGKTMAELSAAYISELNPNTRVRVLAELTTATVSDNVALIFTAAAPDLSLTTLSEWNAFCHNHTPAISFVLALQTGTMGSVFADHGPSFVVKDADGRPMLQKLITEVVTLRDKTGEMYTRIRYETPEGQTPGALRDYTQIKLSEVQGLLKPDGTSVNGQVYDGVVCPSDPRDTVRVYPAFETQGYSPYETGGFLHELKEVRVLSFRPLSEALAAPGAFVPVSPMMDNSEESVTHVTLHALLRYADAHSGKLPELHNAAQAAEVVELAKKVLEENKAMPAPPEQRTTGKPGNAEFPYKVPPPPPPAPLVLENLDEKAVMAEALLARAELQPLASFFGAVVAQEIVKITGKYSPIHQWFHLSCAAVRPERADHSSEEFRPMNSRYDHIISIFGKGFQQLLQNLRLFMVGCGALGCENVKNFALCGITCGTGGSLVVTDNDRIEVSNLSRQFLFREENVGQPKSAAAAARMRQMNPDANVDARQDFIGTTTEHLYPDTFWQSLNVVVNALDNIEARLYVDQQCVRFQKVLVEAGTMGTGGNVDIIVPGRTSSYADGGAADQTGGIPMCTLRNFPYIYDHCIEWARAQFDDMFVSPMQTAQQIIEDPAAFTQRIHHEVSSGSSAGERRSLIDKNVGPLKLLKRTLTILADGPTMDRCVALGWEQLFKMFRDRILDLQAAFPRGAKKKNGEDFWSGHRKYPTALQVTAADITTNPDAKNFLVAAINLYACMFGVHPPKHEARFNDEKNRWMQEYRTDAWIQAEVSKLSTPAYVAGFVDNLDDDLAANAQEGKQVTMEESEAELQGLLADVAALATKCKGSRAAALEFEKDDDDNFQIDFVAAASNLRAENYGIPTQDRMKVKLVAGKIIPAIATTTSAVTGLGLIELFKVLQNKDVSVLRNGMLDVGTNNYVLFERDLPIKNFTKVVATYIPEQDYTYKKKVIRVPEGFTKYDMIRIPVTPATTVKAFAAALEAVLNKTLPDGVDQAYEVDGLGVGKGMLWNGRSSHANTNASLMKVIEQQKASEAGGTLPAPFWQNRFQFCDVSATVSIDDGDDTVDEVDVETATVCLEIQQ
In words: Leishmania donovani Ubiquitin Activating Enzyme (LdE1). The class given is functional. The settings on record: 30 µM.

Experiment [3] addresses Sialic acid-binding Ig-like lectin 9 (Homo sapiens) (UniProt Q9Y336). In words: Hs-Siglec9 ALPHAscreen SOP 20170721. The settings on record: 10 µM. A general note: Bead proximity is the source of the signal in Alpha formats.
For experiment [4], the system named is Trypanosoma cruzi. Nature of the experiment: Trypanosoma cruzi phosphomannomutase and mannose-1-phosphate guanylyltransferase assay. The experiment is classed as functional. The note with it: 10 µM.
The target in experiment [5] is T2, Arginase-2, mitochondrial (Homo sapiens) (UniProt P78540).
T2 sequence (whole entry): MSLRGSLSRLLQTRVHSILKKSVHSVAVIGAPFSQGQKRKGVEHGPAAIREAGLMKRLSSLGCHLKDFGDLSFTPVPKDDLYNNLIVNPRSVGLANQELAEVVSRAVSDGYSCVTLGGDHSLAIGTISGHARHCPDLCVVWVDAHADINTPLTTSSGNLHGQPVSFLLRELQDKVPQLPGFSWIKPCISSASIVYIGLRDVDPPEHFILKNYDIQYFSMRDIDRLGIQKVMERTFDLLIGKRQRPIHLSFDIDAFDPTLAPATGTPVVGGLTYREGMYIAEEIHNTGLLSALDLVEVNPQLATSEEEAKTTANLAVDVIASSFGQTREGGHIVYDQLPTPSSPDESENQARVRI
Nature of the experiment: in vitro enzyme assay to detect the production of urea directly proportional to the activity of Arginase II. Note: in the data most compounds retested in dose-response had high values. The class given is functional. The settings on record: 33.3 µM.

Experiment [6] concerns the target T3, Proteasome subunit beta (Trypanosoma cruzi) (UniProt O96673).
T3 sequence (whole entry): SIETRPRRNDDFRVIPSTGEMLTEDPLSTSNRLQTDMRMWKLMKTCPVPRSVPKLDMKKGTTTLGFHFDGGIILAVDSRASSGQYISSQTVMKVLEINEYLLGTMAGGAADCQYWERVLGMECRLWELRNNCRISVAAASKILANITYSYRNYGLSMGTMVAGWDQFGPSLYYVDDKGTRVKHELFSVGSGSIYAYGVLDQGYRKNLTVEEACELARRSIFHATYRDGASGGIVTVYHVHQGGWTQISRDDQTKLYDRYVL
Nature of the experiment: Trypanosoma cruzi proteasome chymotrypsin-like activity (TcProtChymo) assay. Note: in the data most compounds retested in dose-response had high values. The experiment is classed as functional. The settings on record: 9.37 µM.

The species entered for experiment [7] is Homo sapiens. In words: To identify inhibition of the IFN signalling (Jak-Stat) pathway via expression of an eGFP reporter gene under the control of an IFN-stimulated response element (ISRE) containing MxA promoter. The experiment is classed as functional. The settings on record: 30 µM.
For experiment [8], the target named is T4, Tyrosyl-tRNA synthetase, putative (Trypanosoma cruzi (strain CL Brener)) (UniProt Q4DSP6).
T4 sequence (whole entry): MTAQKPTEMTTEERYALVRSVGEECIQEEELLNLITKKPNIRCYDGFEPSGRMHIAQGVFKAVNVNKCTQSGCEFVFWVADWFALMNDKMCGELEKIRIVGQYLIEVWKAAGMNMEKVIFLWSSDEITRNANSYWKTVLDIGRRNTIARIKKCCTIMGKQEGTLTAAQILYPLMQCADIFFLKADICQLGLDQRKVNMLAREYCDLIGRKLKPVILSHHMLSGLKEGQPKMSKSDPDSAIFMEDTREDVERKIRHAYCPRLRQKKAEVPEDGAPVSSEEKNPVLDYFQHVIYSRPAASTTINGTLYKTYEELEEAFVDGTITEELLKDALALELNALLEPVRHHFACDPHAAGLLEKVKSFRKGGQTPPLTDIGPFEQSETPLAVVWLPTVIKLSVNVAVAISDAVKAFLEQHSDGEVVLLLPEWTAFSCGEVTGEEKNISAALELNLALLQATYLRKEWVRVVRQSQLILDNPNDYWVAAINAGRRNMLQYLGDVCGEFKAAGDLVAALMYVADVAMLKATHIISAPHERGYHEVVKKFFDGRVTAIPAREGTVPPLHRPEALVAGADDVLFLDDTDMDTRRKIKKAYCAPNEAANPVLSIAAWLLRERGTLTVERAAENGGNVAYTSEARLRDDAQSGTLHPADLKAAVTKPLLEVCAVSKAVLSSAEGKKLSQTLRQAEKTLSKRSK
Nature of the experiment: Trypanosoma cruzi tyrosyl tRNA synthetase (TcYRS) _High Tyrosine SOP. Note: in the data most compounds retested in dose-response had high values. The settings on record: 30 µM. The class given is functional.

Experiment [9] deals with T4, Tyrosyl-tRNA synthetase, putative (Trypanosoma cruzi (strain CL Brener)). Nature of the experiment: Trypanosoma cruzi tyrosyl tRNA synthetase (TcYRS) SOP. The note with it: 30 µM. The experiment is classed as functional.
Experiment [10] deals with Chromo domain-containing protein 1 (Saccharomyces cerevisiae (strain ATCC 204508 / S288c) (Baker's yeast)) (UniProt P32657). In words: ScCHD-1 Enzyme Inhibition Assay. Note: in the data most compounds retested in dose-response had high values. The note with it: 30 µM. The experiment is classed as functional.

For some of these results: Entries with a potency or affinity are not part of this list.

Chain of Chromo domain-containing protein 1 (Saccharomyces cerevisiae (strain ATCC 204508 / S288c) (Baker's yeast)) (P32657 whole entry, the tested form may be a part): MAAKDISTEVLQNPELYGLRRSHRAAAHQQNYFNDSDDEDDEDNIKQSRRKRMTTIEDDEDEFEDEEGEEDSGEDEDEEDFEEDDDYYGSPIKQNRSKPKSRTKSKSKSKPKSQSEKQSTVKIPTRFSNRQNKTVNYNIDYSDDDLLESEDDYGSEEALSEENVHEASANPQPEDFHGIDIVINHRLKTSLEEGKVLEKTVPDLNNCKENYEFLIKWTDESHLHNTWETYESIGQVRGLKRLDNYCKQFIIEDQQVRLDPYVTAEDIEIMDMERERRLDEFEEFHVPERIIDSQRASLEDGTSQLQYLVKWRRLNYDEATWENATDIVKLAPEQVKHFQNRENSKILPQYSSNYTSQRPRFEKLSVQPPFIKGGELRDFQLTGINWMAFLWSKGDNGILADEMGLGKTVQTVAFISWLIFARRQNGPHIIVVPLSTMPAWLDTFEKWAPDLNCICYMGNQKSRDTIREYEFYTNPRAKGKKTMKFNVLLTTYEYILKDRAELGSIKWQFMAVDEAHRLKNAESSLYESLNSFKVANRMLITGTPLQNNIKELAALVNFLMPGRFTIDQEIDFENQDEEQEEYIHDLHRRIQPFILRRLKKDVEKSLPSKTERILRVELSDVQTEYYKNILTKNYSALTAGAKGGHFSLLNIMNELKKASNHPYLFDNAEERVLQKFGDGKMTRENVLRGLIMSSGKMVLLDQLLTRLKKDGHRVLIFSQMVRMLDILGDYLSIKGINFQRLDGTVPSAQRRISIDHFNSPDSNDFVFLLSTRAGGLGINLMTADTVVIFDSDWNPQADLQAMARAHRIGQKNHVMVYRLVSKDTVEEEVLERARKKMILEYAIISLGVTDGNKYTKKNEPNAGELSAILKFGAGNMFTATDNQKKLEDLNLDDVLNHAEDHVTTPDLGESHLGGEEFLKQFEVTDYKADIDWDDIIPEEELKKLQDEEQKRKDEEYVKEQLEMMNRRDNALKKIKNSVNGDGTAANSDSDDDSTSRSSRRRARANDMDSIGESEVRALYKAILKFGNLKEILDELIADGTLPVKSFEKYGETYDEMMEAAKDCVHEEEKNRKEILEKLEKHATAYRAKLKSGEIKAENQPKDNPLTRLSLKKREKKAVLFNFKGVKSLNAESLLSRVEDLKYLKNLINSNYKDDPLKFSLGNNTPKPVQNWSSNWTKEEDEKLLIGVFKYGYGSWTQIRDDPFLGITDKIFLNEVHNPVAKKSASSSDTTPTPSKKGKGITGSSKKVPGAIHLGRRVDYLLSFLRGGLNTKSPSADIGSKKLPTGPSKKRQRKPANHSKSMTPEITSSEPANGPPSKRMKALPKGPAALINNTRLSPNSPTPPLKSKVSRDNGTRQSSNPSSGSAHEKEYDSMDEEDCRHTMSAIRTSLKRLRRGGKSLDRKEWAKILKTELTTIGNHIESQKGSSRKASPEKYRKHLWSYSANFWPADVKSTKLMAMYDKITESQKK
Chain of Protein translocase subunit SecA (Escherichia coli (strain K12)) (P10408 whole entry): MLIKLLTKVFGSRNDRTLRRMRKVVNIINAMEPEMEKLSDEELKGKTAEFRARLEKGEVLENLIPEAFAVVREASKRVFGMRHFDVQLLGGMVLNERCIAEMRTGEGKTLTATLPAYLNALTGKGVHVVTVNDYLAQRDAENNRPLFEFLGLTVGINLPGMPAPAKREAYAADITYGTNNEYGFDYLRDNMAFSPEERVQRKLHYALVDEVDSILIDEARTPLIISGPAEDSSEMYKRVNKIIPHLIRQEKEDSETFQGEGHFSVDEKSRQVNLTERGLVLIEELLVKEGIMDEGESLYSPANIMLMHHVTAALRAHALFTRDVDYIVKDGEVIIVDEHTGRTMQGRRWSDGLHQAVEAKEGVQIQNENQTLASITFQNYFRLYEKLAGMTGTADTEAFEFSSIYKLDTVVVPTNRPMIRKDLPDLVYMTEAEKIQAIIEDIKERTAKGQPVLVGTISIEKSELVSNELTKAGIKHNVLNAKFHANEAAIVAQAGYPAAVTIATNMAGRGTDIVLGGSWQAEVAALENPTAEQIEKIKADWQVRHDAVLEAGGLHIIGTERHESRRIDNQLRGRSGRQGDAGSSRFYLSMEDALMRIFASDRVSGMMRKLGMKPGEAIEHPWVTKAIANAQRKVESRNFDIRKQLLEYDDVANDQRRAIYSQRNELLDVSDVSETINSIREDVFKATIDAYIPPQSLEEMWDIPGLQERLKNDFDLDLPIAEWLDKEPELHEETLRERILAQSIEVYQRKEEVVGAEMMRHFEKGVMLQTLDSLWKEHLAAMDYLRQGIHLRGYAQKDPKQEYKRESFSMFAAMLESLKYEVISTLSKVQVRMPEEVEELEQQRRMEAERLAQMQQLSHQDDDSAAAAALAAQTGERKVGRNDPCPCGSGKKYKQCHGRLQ
Chain of Sialic acid-binding Ig-like lectin 9 (Homo sapiens) (Q9Y336 whole entry): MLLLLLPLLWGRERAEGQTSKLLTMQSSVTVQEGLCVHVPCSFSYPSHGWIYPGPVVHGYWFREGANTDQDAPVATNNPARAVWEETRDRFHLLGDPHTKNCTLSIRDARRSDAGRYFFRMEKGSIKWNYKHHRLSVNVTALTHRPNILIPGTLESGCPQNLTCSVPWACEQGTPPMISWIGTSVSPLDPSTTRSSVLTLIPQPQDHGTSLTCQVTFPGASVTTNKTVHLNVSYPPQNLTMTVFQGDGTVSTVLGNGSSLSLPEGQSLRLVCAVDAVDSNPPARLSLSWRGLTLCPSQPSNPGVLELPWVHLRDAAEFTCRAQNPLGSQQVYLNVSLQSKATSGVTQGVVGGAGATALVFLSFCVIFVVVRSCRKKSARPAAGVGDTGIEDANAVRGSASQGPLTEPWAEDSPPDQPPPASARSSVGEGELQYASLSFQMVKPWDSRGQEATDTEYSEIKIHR

On to `CC(C)(C)C(=O)N1C[C@H](c2ccsc2)[C@H]2CN(Cc3cccs3)CC[C@H]21`, for which the Percent Effect was -0.241% in [1]; 17.3% in experiment [2]; -5.01% in experiment [3]; 2.37% in experiment [4]; 2.65% in experiment [5]; 17.1% in [6]. The Percent Effect in experiment [7] is 56.8%; in experiment [8], 2.12%; in [9], 17.5%; in experiment [10] it was -22%.

With `CC(NCc1c(C(C)C)nn(C)c1N1CCOCC1)C(N)=O` (stereo not given), the Percent Effect is -5.06% in [1]; 7.69% in experiment [2]; -15.9% in experiment [3]; -3.66% in experiment [4]; -1.23% in [5]; 14.8% in experiment [6]. For the same compound, the Percent Effect in [7] is 16.4%; in [8] it was 0.478%; in experiment [9] it was 8.43%; in experiment [10], -6.18%.

With `Cc1ccc(C(N)c2cccc(S(C)(=O)=O)c2)cc1` (stereo not given), the Percent Effect in experiment [1] was -4.76%; in experiment [2], 10.7%; in experiment [3], 8.28%; in [4] it was -1.81%; in experiment [5], 5.76%; in experiment [6] it was 5.34%. Moreover, the Percent Effect is 27% in experiment [7], 4.74% in [8], 5.13% in experiment [9] and -9.27% in [10].

`COc1ccc(CN2CCN(C(C)c3nc(C4CC4)no3)CC2)cc1` (stereo not given): the Percent Effect in [1] is -1.5%; in experiment [2] it was 12.8%; in [3] it was 2.49%; in experiment [4], 3.29%; in experiment [5], -9.43%; in [6], 7.76%. Besides, the Percent Effect in [7] is 26.9%; in [8], 3.35%; in [9], 10.8%; in experiment [10], -7.9%.

As to `NC(=O)C1CCN(C(=O)c2cccc(OCc3cscn3)c2)CC1`, the Percent Effect was -1.56% in [1]; 10.3% in experiment [2]; -4.08% in [3]; -3.1% in experiment [4]; 5.33% in [5]; 5.89% in experiment [6]. Besides, the Percent Effect was 26.4% in experiment [7], 2.39% in experiment [8], 10.8% in experiment [9] and -2.13% in [10].

For the compound `Cc1ccccc1-c1noc(CN2CCn3c(nnc3C3CC3)C2)n1`, the Percent Effect in experiment [1] is -6.21%; in experiment [2], -25.6%; in [3], -13.3%; in experiment [4], -3.1%; in experiment [5], -0.41%; in experiment [6], 5.21%. For the same compound, the Percent Effect was 15.8% in [7], 0.478% in experiment [8], 1.21% in experiment [9] and -7.86% in [10].

With `Cn1nc2c(cc1=O)CN(Cc1nnc(C3CC3)o1)CC2`, the Percent Effect in experiment [1] was -3.12%; in experiment [2], 51.3%; in [3] it was -13.6%; in experiment [4], -6.29%; in experiment [5], 0.41%; in [6], 6.91%. In addition, the Percent Effect is 36.5% in experiment [7], -11% in experiment [8], -6.02% in [9] and -6.1% in experiment [10].
